# ChEMBL document CHEMBL3988442, “University of Dundee, Small-Polar-MMV Screening Library” (2021)
# About 1,000 (1.4%) of roughly 69,000 compounds showed an effect of 50% or more. Shown is part of a subset that was picked to be rich in strong results.
# Tested on: Leishmania donovani
# Test: Leishmania intramacrophage assay
# Type: functional, organism-based
# Design: scale not given: in the data most compounds retested in dose-response had high values
smiles,measurement,setting,value
Cc1nccc(-c2cccc(-c3ccn(CC4CCNC4)n3)c2)n1 (stereo unspecified),Percent Effect,"30.3 µM, […]",-9.02%
c1cc(-c2cncnc2)cc(-c2ccn(CC3CCNC3)n2)c1 (stereo unspecified),Percent Effect,"30.3 µM, […]",5.053%
Cc1ccsc1-c1cccc(-c2ccn(CC3CCNC3)n2)c1 (stereo unspecified),Percent Effect,"30.3 µM, […]",82.16%
Cc1ccc(CN(C)C(=O)NCC(C)(C)CCS(C)(=O)=O)s1,Percent Effect,"30.3 µM, […]",20%
CCNCc1ccc(OCc2ccc3c(c2)OCCO3)cc1.Cl,Percent Effect,"30.3 µM, […]",21.82%
CNCc1ccc(OCc2ccc3c(c2)OCCO3)cc1.Cl,Percent Effect,"30.3 µM, […]",22.52%
CCCNCc1ccc(OCc2ccc3c(c2)OCCO3)cc1.Cl,Percent Effect,"30.3 µM, […]",67.66%
CN1CCC(c2nnc3ccc(C(=O)NC4CCCC4)cn23)C1.O=C(O)C(F)(F)F (stereo unspecified),Percent Effect,"30.3 µM, […]",23.32%
O=C(CN1CCCC1c1nc2cc(F)ccc2[nH]1)NCc1ccccn1 (stereo unspecified),Percent Effect,"30.3 µM, […]",34.7%
Fc1ccc2[nH]c(C3CCCN3CCCn3cccn3)nc2c1 (stereo unspecified),Percent Effect,"30.3 µM, […]",2.015%
Fc1ccc2[nH]c(C3CCCN3CCc3ccccn3)nc2c1 (stereo unspecified),Percent Effect,"30 µM, 30.03 µM",50.9%
Cc1ccc(C(=O)N2C[C@@H]3COC[C@]3(COc3cccnc3)C2)cn1,Percent Effect,"30 µM, 30.03 µM",15.47%
CC1CN(CC(=O)Nc2ccncc2)CCN1c1nccs1 (stereo unspecified),Percent Effect,30 µM,51.62%
CC1CN(CC(=O)Nc2nncs2)CCN1c1nccs1 (stereo unspecified),Percent Effect,"30 µM, 30.03 µM",5.617%
CC1CN(CC(=O)Nc2cccnc2)CCN1c1nccs1 (stereo unspecified),Percent Effect,"30 µM, 30.03 µM",19.22%
CN(Cc1csc(-c2cccs2)n1)Cc1ncccc1C(=O)O,Percent Effect,"30.3 µM, […]",21.95%
CN(Cc1csc(-c2cccs2)n1)Cc1cccnc1N,Percent Effect,"30.3 µM, […]",54.27%
Cc1nc(CN(C)Cc2csc(-c3cccs3)n2)co1,Percent Effect,"30.3 µM, […]",17.38%
Cc1cc(C)nc(N2CCC(c3cccc(CCC(=O)O)n3)CC2)n1,Percent Effect,"30.3 µM, […]",-9.293%
COc1ccc(CN2CCc3ncnc(C4CCOC4)c3CC2)cc1.O=C(O)C(F)(F)F (stereo unspecified),Percent Effect,"30 µM, 30.03 µM",20.96%
CCOCc1ccccc1NC(=O)NC1CCN(C2CCCC2)C1 (stereo unspecified),Percent Effect,"30.3 µM, […]",-2.945%
CN(C)c1ncc(CN2CCOC(C(=O)Nc3ccccc3)C2)cn1 (stereo unspecified),Percent Effect,"30 µM, 30.03 µM",-7.564%
Cc1cc(C)c(CNC(=O)N2CCCC2c2cccn2C)c(=O)[nH]1 (stereo unspecified),Percent Effect,"30 µM, 30.03 µM",13.7%
C[C@@H](CO)NC(=O)c1ccc2nc(NS(C)(=O)=O)sc2c1,Percent Effect,"30.3 µM, […]",55.63%
CC(CO)NC(=O)c1ccc2[nH]/c(=N\S(C)(=O)=O)sc2c1 (stereo unspecified),Percent Effect,"30.3 µM, […]",-35.22%
CSCC[C@@H](CO)NC(=O)c1ccc2nc(NS(C)(=O)=O)sc2c1,Percent Effect,"30.3 µM, […]",-13.25%
CC(C)c1nn(C)c(N(C)C)c1CNC1CCCOc2ccccc21 (stereo unspecified),Percent Effect,"30.3 µM, […]",11.28%
Cc1c(C(=O)N2CCN(C)CC2)n(C)c2ccc(Cl)cc12,Percent Effect,"30.3 µM, […]",11.88%
Cc1c(C(=O)N2CCOCC2)n(C)c2ccc(Cl)cc12.Cl,Percent Effect,"30.3 µM, […]",19.33%
Cc1c(C(=O)N2CCC(N3CCCCC3)CC2)n(C)c2ccc(Cl)cc12,Percent Effect,"30.3 µM, […]",83.29%
CCN1C(=O)[C@H]2CN(Cc3cccnc3)C[C@H]2C12CCN(C(C)=O)CC2,Percent Effect,"30.3 µM, […]",4.627%
Cn1cc(CN2CCC(F)(F)C3(CCN(c4cccnc4)C3)C2)cn1.O=C(O)C(F)(F)F.O=C(O)C(F)(F)F (stereo unspecified),Percent Effect,"30.3 µM, […]",0.6501%
COc1cccc(C(O)CN2CCN(C(=O)CCC(C)C)CC2)c1 (stereo unspecified),Percent Effect,"30.3 µM, […]",-26.89%
COc1cccc(OC)c1C(=O)N1C[C@@H](CN(C)C)[C@@H](CO)C1,Percent Effect,"30.3 µM, […]",-22.82%
c1cncc(-c2noc(CCNc3ncnc4c3CCNCC4)n2)c1,Percent Effect,"30.3 µM, […]",24.85%
Cc1cccc(-n2cc(CNc3ncnc4c3CCNCC4)cn2)c1,Percent Effect,"30.3 µM, […]",61.6%
O=C1CCCN1CCCN1CCCCC1Cn1cncn1 (stereo unspecified),Percent Effect,"30.3 µM, […]",26.96%
Clc1ccccc1-c1cc(CNc2ncnc3c2CCNCC3)no1,Percent Effect,"30.3 µM, […]",94.85%
Cc1nc(C2CCCNC2)cc(N(C)CCc2ccccc2)n1 (stereo unspecified),Percent Effect,"30.3 µM, […]",66.58%
COCC1c2c(cnn2C)CCN1C(=O)c1cccn1C.O=C(O)C(F)(F)F (stereo unspecified),Percent Effect,"30.3 µM, […]",51.46%
CCO[C@@H]1CO[C@@]2(CCN(Cc3ccc4c(c3)OCO4)C2)C1.O=C(O)C(F)(F)F,Percent Effect,"30.3 µM, […]",22.42%
Cc1nc(S(=O)(=O)CCn2cccn2)n(C2CCCCC2)c1C,Percent Effect,"30.3 µM, […]",21.76%
CN1C[C@@H](C(=O)N2CCOCC2)[C@@]2(CCc3ccccc3C(=O)N2)C1,Percent Effect,"30.3 µM, […]",0.0295%
Cc1c(-c2c(-c3ccccc3)ncn2[C@@H](C(=O)O)[C@H](C)O)cnn1C,Percent Effect,"30.3 µM, […]",50.58%
Cc1ccc(C(=O)NCCS(=O)(=O)N2CCSCC2)o1,Percent Effect,"30.3 µM, […]",-11.12%
O=C1CCN(C(=O)c2csc(-c3ccc(C(F)(F)F)cc3)n2)CCN1,Percent Effect,"30.3 µM, […]",-4.65%
COc1c(CNCc2ccccc2-n2ccnc2)c(C)nn1C,Percent Effect,"30.3 µM, […]",-14%
FC1(F)CCN(Cc2ccncc2)CC12CCN(c1cccnc1)C2.O=C(O)C(F)(F)F.O=C(O)C(F)(F)F.O=C(O)C(F)(F)F (stereo unspecified),Percent Effect,"30.3 µM, […]",38.61%
O=C(C1CCCO1)N1CCc2onc(-c3ccc(Cl)cc3)c2C1 (stereo unspecified),Percent Effect,"30.3 µM, […]",-19.46%
Cc1noc(C)c1CN(C)C(=O)Cn1c(=O)n(C)c2ccccc21,Percent Effect,"30.3 µM, […]",12.61%
CO[C@H]1[C@@H]2CC[C@H]1CN(c1nc(C)nc3ccsc13)C2,Percent Effect,"30.3 µM, […]",34.92%
O=C(O)C(F)(F)F.O=C(O)C(F)(F)F.c1ccc(O[C@H]2CO[C@@]3(CCN(Cc4ccc5c(c4)OCO5)C3)C2)nc1,Percent Effect,"30.3 µM, […]",57%
Cc1cccc(CN2CCc3ncnc(N4CCOCC4)c3CC2)n1.O=C(O)C(F)(F)F,Percent Effect,"30 µM, 30.03 µM",-4.013%
Nc1cc(N2CCCC(COc3ccc(F)cc3)C2)nc(N)n1 (stereo unspecified),Percent Effect,"30.3 µM, […]",-15.02%
CCC(CNC(=O)c1nc(=O)[nH][nH]1)Oc1cccc(C(F)(F)F)c1 (stereo unspecified),Percent Effect,"30.3 µM, […]",11.69%
Cc1noc2ncc(S(=O)(=O)Nc3cc(CC(C)(C)C)[nH]n3)cc12,Percent Effect,"30.3 µM, […]",32.33%
CN1CCCN(C(=O)c2csc(-c3ccc(C(F)(F)F)cc3)n2)CC1,Percent Effect,"30.3 µM, […]",-34.88%
CCc1nc(C2CCCN2CCC(=O)N2CCc3ccccc32)no1 (stereo unspecified),Percent Effect,30 µM,-5.363%
Cc1cc(C(=O)Nc2nnn[nH]2)ccc1I,Percent Effect,"30.3 µM, […]",2.496%
O=C(O)C(F)(F)F.O=C(O)C(F)(F)F.O=C(O)C(F)(F)F.c1cncc(COCc2cncc3c2CCN(Cc2ccoc2)C3)c1,Percent Effect,"30.3 µM, […]",3.293%
Cc1cc(C(=O)N2CCc3nc(N4CCCC4)nc(C)c3CC2)c(C)o1,Percent Effect,"30.3 µM, […]",44.41%
Cc1nc(N2CCCC2)nc2c1CCN(C(=O)c1ccoc1C)CC2,Percent Effect,"30.3 µM, […]",54.38%
Cc1nc(N2CCCC2)nc2c1CCN(C(=O)N1CCCC1)CC2,Percent Effect,"30.3 µM, […]",-2.559%
CCn1ccc(C(=O)N2CCCC2(C)c2nc(C)cc(N(C)C)n2)n1 (stereo unspecified),Percent Effect,"30.3 µM, […]",26.06%
CC(C)CNC(=O)C(C)N1CCN(C2CCN(C(C)C)CC2)CC1 (stereo unspecified),Percent Effect,"30.3 µM, […]",19.26%
CCN(CC)C(=O)CN1CCC(c2nc(C)c3c(n2)N(C)CCC3)CC1,Percent Effect,"30.3 µM, […]",-13.08%
CCN(CC)C(=O)CN1CCCC(c2nc(C)c3c(n2)N(C)CCC3)C1 (stereo unspecified),Percent Effect,"30.3 µM, […]",94.66%
CCC(=O)N1CCC(c2nc(C)c3c(n2)N(C)CCC3)CC1,Percent Effect,"30.3 µM, […]",31.8%
CS(=O)(=O)NC1CCCN(C(=O)Nc2cccnc2N2CCCC2)C1 (stereo unspecified),Percent Effect,"30.3 µM, […]",64.13%
CS(=O)(=O)NCC1CCCN(C(=O)Nc2cccnc2N2CCCC2)C1 (stereo unspecified),Percent Effect,"30 µM, 30.03 µM",4.026%
CS(=O)(=O)NC1CCCN(C(=O)Nc2cccnc2)C1 (stereo unspecified),Percent Effect,30 µM,-4.572%
CCOCc1cncc2c1CCN(C(=O)c1cscn1)C2.O=C(O)C(F)(F)F,Percent Effect,"30.3 µM, […]",5.62%
Cc1ccc(C(=O)NC2CCN(S(C)(=O)=O)CC2)c(=O)[nH]1,Percent Effect,"30.3 µM, […]",59.71%
Cc1ccc(C(=O)NC2CCCN(S(C)(=O)=O)C2)c(=O)[nH]1 (stereo unspecified),Percent Effect,"30.3 µM, […]",4.219%
Cc1ccc(C(=O)NC2CCN(C(C)C)C2)c(=O)[nH]1 (stereo unspecified),Percent Effect,"30.3 µM, […]",39.11%
CNC(=O)C1CN(c2cc(C)ncn2)CCN1Cc1ccccc1 (stereo unspecified),Percent Effect,"30.3 µM, […]",-5.457%
CCOC(=O)N1CCN(C(=O)c2cc(-c3ccc(C)cc3)on2)CC1,Percent Effect,"30.3 µM, […]",67.95%
CCOC(=O)N1CCN(C(=O)c2cc(-c3ccc(Cl)cc3Cl)on2)CC1,Percent Effect,"30.3 µM, […]",18.25%
CCOC(=O)N1CCN(C(=O)c2cc(-c3ccccc3F)on2)CC1,Percent Effect,"30.3 µM, […]",-28.98%
Cn1cc(C(=O)N2CC[C@@H]3[C@@H]2CCN3c2ncc(F)cn2)cn1.O=C(O)C(F)(F)F,Percent Effect,"30.3 µM, […]",4.387%
Cc1ccsc1CNC(=O)c1ccc(N2CCOC2=O)cc1,Percent Effect,"30.3 µM, […]",-0.1452%
COc1cccc(COC(C)C(=O)N(C)Cc2nnc3n2CCC3)c1 (stereo unspecified),Percent Effect,"30.3 µM, […]",-15.17%
Cc1cc(C(=O)NC(COCC(C)C)c2ccco2)no1 (stereo unspecified),Percent Effect,"30.3 µM, […]",10.39%
CCc1ccc(CN(CCN(C)C)Cc2ccc(C)s2)nc1,Percent Effect,"30.3 µM, […]",60.62%
COc1ncc(CN(CCN(C)C)Cc2ccc(C)s2)cn1,Percent Effect,"30.3 µM, […]",1.942%
CCNc1ncc(CN(CCN(C)C)Cc2ccc(C)s2)cn1,Percent Effect,"30.3 µM, […]",7.089%
CN(C)C(=O)COCC1CN(Cc2ccoc2)Cc2ncn(C)c21.O=C(O)C(F)(F)F.O=C(O)C(F)(F)F (stereo unspecified),Percent Effect,"30.3 µM, […]",13.81%
O=C(NCC(F)(F)C(F)F)c1ccncc1,Percent Effect,"30.3 µM, […]",-13.6%
O=C(NCC(F)(F)C(F)F)c1cccnc1,Percent Effect,"30.3 µM, […]",3.821%
O=C(NCC(F)(F)F)c1ccncc1,Percent Effect,"30.3 µM, […]",80.67%
CCC(C)N(Cc1cccnc1)Cc1ccc2c(c1)OCCO2 (stereo unspecified),Percent Effect,"30.3 µM, […]",27.15%
CCC(C)N(Cc1cccnc1)Cc1cc2c(cc1OC)OCO2 (stereo unspecified),Percent Effect,"30.3 µM, […]",16.2%
CCC(C)N(Cc1cccnc1)Cc1cc2c(cc1Cl)OCO2 (stereo unspecified),Percent Effect,"30.3 µM, […]",69.06%
CC(C)CN1C(=O)CC(N2CCN(c3ccc(F)cc3)CC2)C1=O (stereo unspecified),Percent Effect,"30.3 µM, […]",-25.93%
O=C(NC1CC1)c1nc(Cn2c(C(F)F)nc3ccccc32)no1,Percent Effect,"30.3 µM, […]",-15.36%
CC(C)NC(=O)c1nc(Cn2c(C(F)F)nc3ccccc32)no1,Percent Effect,"30.3 µM, […]",-22.55%
CC(C)NC(=O)c1nc(Cn2c(C(F)(F)F)nc3ccccc32)no1,Percent Effect,"30.3 µM, […]",55.95%
CCc1nnc2n1CCN(CC(O)c1ccc3c(c1)OCCO3)C2 (stereo unspecified),Percent Effect,30 µM,-7.197%
CC(C)(C)OC(=O)N1CCN(S(C)(=O)=O)C2(CCCCC2)C1,Percent Effect,"30.3 µM, […]",27.8%
CC(C)(C)OC(=O)N1CCN(S(=O)(=O)CCCC#N)C2(CCCCC2)C1,Percent Effect,"30.3 µM, […]",52.1%
CN(C)S(=O)(=O)N1CCN(C(=O)OC(C)(C)C)CC12CCCCC2,Percent Effect,"30.3 µM, […]",5.768%
